Where “and” joins values, the source holds several entries; their conditions need not be identical. Identical values can stand only once. Among all 34,000 compounds or so, about 290 (0.85%) showed an effect of 50% or more. Only a selection was taken, and strong results are over-represented in it overall.
Tested on: Plasmodium falciparum
Experiment: Plasmodium falciparum sporozoite viability assay
Type: functional, organism-based
Parameters: scale not given: in the data most compounds retested in dose-response had high values

Row | SMILES | Percent Effect (10 mM as filed; unlikely as a test dose) | Percent Effect
1 | CCc1nnc(CN2CCOC(Cn3cccn3)C2)o1 (stereo not drawn) | – | 11.86%
2 | CCCN(C(=O)c1ccncc1)c1nc2c(s1)CCc1c-2cnn1C | – | 11.45%
3 | Cc1cc(C(=O)O)cc(S(=O)(=O)Nc2ccc3c(c2)OCCO3)c1C | 24.31% and 12.71% and 29.08% | –
4 | C1CCCN(CC2CCCN(Cc3noc(C4CC4)n3)C2)CC1 (stereo not drawn) | – | 3.026%
5 | OCC1CCCN1c1cc(NCc2ccccn2)ncn1 (stereo not drawn) | -21.68% and -23.27% | –
6 | COc1ccc2cc(C(=O)N3CCCC3Cn3cc(C)cn3)[nH]c2c1 (stereo not drawn) | – | -1.066%
7 | CCc1nc(CN2CCCC(N(C)Cc3cnn(C)c3)C2)no1 (stereo not drawn) | – | -6.257%
8 | CN1CCN(Cc2cn3c(n2)CN(C2CCOCC2)CC3)CC1.O=C(O)C(F)(F)F.O=C(O)C(F)(F)F.O=C(O)C(F)(F)F | – | 10.57%
9 | N#Cc1c(SCCN2CCCCC2)sc2c(O)cc(O)nc12 | – | 19.81%
10 | Cc1ccc(NS(=O)(=O)c2cc3c(c(C(=O)O)c2)OCCO3)cc1F | – | 6.057%
11 | CN(C)C(=O)CN1CCC2(CC1)CC(=O)c1ccc3ccccc3c1O2 | 28.41% and 58.1% and 56.14% | –
12 | O=C1NCCN2CCN(C(=O)NCCc3ccccc3)CC12 (stereo not drawn) | 64.04% and 69.93% | –
13 | COCCN1CCCC1c1ccnc(-c2ccccc2)n1 (stereo not drawn) | – | 6.777%
14 | Cc1cccc(NC(=O)c2nn(C3CCS(=O)(=O)C3)c3c2CCCC3)n1 (stereo not drawn) | 27.72% and 25.15% | –
15 | Cc1ccnc(NC(=O)c2cncc(C3CCNCC3)n2)c1 | – | 28.13%
16 | COc1ccncc1NC(=O)c1[nH]nc(C(C)C)c1Br | 41.3% and 28.4% | –
17 | FC(F)(F)Oc1ccc(-c2noc([C@@H]3Cc4nc[nH]c4CN3)n2)cc1 | 93.02% and 93.75% | –
18 | Cc1nc(N2CCN(C(=O)c3ccccc3)CC2)c2cnn(C)c2n1 | – | -8.371%
19 | Cc1nc(C)n(CC2CCCN(CCOc3ccc(C#N)cc3)C2)n1 (stereo not drawn) | – | -0.23%
20 | O=C(O)CC(O)(CC(=O)O)C(=O)O.OC1CCN(Cc2ccnc(-c3cccnc3)n2)CC1 | – | -11.33%
21 | COc1ncccc1CN1CCC2(CC1)CC(OCC1CC1)CO2.O=C(O)C(F)(F)F (stereo not drawn) | – | 8.839%
22 | O=C(C1CCOCC1)N1CC[C@@H](O)[C@@H]1Cc1ccccc1 | – | -0.722%
23 | Cc1ccc(NC2CCN(C(=O)c3cnn(C(C)(C)C)c3)CC2)nn1 | – | -0.1023%
24 | N#Cc1c(N)nc2c(c1C1CCOC1)CCc1cc(O)ccc1-2 (stereo not drawn) | – | 4.476%

Row | SMILES | Percent Effect (10 mM as filed; unlikely as a test dose) | Percent Effect
25 | CN(C)CCN1C(=O)CC[C@@H]2[C@H]1CCN2Cc1cccc(C#N)c1.O=C(O)C(F)(F)F.O=C(O)C(F)(F)F | – | -0.2577%
26 | CC(=O)N1N=C(c2ccccc2)OC1C(=O)NCCc1ccc(C)cc1 (stereo not drawn) | – | -14.76%
27 | COc1ccc(CN2CCO[C@H]3CN(C(=O)C4CC4)CC[C@H]3C2=O)cc1 | – | -7.815%
28 | COc1cccc(-c2ccnc(C3CCNCC3)c2)c1 | – | 4.65%
29 | Cn1cc(C(=O)N2CCN(Cc3ccccn3)CC2)ccc1=O | – | -3.259%
30 | OC(COCc1ccccc1)CN1CCC(c2ccn[nH]2)CC1 (stereo not drawn) | – | 8.709%
31 | Cc1cc(Nc2ccccn2)nc(C2CCCN(CCO)C2)n1.O=CO (stereo not drawn) | – | 9.991%
32 | O=C1CCCN1CCCC(=O)N1CCCC(c2ccn[nH]2)C1 (stereo not drawn) | – | 5.64%
33 | CCn1ncc2c1C(COC)CN(Cc1ccc(F)cc1)C2.O=C(O)C(F)(F)F.O=C(O)C(F)(F)F (stereo not drawn) | – | 5.175%
34 | OC1CCCOC12CCN(CCCOc1ccccc1F)CC2 (stereo not drawn) | – | 2.153%
35 | CCN1CC[C@@H]2OC[C@H](C(=O)NCc3cccs3)C[C@@H]2C1 | – | 18.4%
36 | O=C(N[C@@H]1CN(Cc2ccc3cc[nH]c3c2)C[C@H]1O)c1cnccn1 | – | -1.172%
37 | CC/N=c1\nc(NCC)nc2n1C(O)(Nc1cc(C)ccc1C)CS2 (stereo not drawn) | -7.651% and -13.62% | –
38 | Fc1cccc(Cc2cncc(C3CCCN3C3CCOCC3)n2)c1 (stereo not drawn) | – | -10.3%
39 | Cc1cc(C)n(CC2CCCN2C(=O)CCc2ccncc2)n1 (stereo not drawn) | – | 1.423%
40 | O=C(c1ccc(OCC2CC2)nc1)N1CCCC(n2cccn2)C1 (stereo not drawn) | – | -19.18%
41 | CNc1ccc(C2CN(c3cc(C)nc(N)n3)CCO2)nc1 (stereo not drawn) | – | 20.28%
42 | COCCNC(=O)Cn1ccc2cccc(OC)c21 | 24.03% and 24.86% | –
43 | COc1ncccc1CN1CCc2[nH]nc(C(=O)N(C)C)c2C1 | – | 10.07%
44 | Cn1nc(CNC(=O)c2ccc(OC(F)(F)F)cc2)c2c1CCOC2 | – | -1.164%
45 | Cc1cc(CC2COCCN(CCc3ccccc3)C2)ncn1 (stereo not drawn) | – | 5.745%
46 | Cc1nc(CC(=O)N2CCC(c3nn(C)c4ncccc34)CC2)cs1.Cl | – | 3.729%
47 | CSc1cc2c(cc1NC(=O)NCCn1ccnc1)OCCO2 | 101.5% and 100.4% and 104.7% | –
48 | CCOc1cc(C)nc(N2CCN(C(=O)CN(C)C3CC3)CC2)n1 | – | 8.163%

Row | SMILES | Percent Effect (10 mM as filed; unlikely as a test dose) | Percent Effect
49 | CN(CCc1ccccn1)C(=O)c1cnn(-c2ccccc2F)c1N | – | -5.321%
50 | O=C(O)C(F)(F)F.O=C([C@H]1C[C@H]2OCC[C@H]2N(CCc2ccccc2)C1)N1CCCCO1 | – | -6.171%
51 | CC(=O)NCCC(=O)NCc1cc(Br)ccc1OC(F)F | – | -22.55%
52 | Clc1ccc2nc(N3CCC(NCCCC4CCOC4)CC3)sc2c1 (stereo not drawn) | 74.93% and 78.72% | –
53 | CC(Nc1nccc(CCC(F)(F)F)n1)c1nc(-c2ccncc2)no1 (stereo not drawn) | -11.17% and -18.73% | –
54 | CNC(=O)c1ccc(C2CN(C(=O)COC)CCO2)nc1 (stereo not drawn) | – | -16.96%
55 | Cc1cc(C(=O)O)cc(S(=O)(=O)Nc2ccc3c(c2)OCCCO3)c1C | 3.546% and -0.5757% and 17.55% | –
56 | CC(=O)N1CCC1c1nc(-c2ccc(C)s2)no1 (stereo not drawn) | – | -4.556%
57 | CCc1ncnc2c1CCN(S(=O)(=O)c1ccccc1)CC2 | – | 11.48%
58 | Cc1cnn(CC2CCCCN2Cc2nc(N)c3ccccc3n2)c1 (stereo not drawn) | 41.2% and 50.14% and 52.23% | –
59 | CC(C)C(=O)N1CCCC(c2cncc(Oc3cccnc3)n2)C1 (stereo not drawn) | – | -4.997%
60 | CCc1[nH]ncc1C(=O)N1CCCC(n2cncn2)C1 (stereo not drawn) | – | -4.375%
61 | CC(C)c1nc2c(n1C)CCN(Cc1nc(-c3ccoc3)no1)C2 | 83.83% and 76.55% and 70.15% | –
62 | CC(C(=O)NCc1ccnc(N2CCOCC2)c1)n1cccn1 (stereo not drawn) | – | 3.476%
63 | O=C(Nc1ccccc1F)c1nn(C2CCS(=O)(=O)C2)c2c1CCCC2 (stereo not drawn) | 38.15% and 35.56% | –
64 | O=C(Nc1ccc(N2CCCC2)nc1)N1CCc2ccccc2C1 | 79.37% and 82.46% and 84.57% | –
65 | CCOC(=O)c1sc2ccsc2c1CNC(=O)CCOC | – | -1.34%
66 | COc1cccc(-n2c(C)cc(C(=O)NC(C)(C)C(N)=O)c2C)c1 | – | 5.357%
67 | CN(C)c1ncccc1CNS(=O)(=O)c1ccc(F)cc1F | – | 5.626%
68 | CC(c1ccccn1)N(C)Cc1cc2cc3c(cc2[nH]c1=O)OCO3 (stereo not drawn) | 18.92% and 31.37% and 23.56% | –
69 | Cc1cc(C(=O)N2CCCC(C)C2)ccc1NCc1nc(C(C)C)no1 (stereo not drawn) | 54.84% and 44.37% and 61.2% | –
70 | O=C(Cn1cnc2cc3c(cc21)OCCCO3)NC1CCCCC1 | 58.19% and 56.08% and 47.01% | –
71 | COc1c(CNC(c2ccccc2)c2nccn2C)c(C)nn1C (stereo not drawn) | – | 11.35%
72 | Cn1ncc2c1CCCC2NCc1cccnc1 (stereo not drawn) | – | 6.267%

Row | SMILES | Percent Effect (10 mM as filed; unlikely as a test dose) | Percent Effect
73 | CN(C)CCCn1cnc2cc(NC(=O)c3n[nH]c4c3CCC4)ccc21 | -35.39% and -25.92% | –
74 | CN1CCC(c2cccc(NCc3nccn3C)n2)CC1 | 4.151% and -3.748% and -15.94% | –
75 | Cc1nnc2n1CCN(C(=O)c1cc(C)n(-c3ccccn3)c1C)C2 | -4.516% and -0.613% and 8.394% | –
76 | Cc1nc2c(c(NCCc3nccs3)n1)CCN(CC1CC1)CC2 | – | -1.253%
77 | Cc1nn(C)c(N2CCOCC2)c1CNCc1ccc(N(C)C)nc1 | 6.683% and 14.39% and 13.71% | –
78 | CN(CC(=O)NCC1CCCO1)Cc1nc2c(s1)CCCC2 (stereo not drawn) | 56.93% and 58.41% | –
79 | Cn1c(C2CC2)nc2c1CCN(Cc1nc(-c3ccsc3)no1)C2 | 19.95% and 27.05% and 21.39% | –
80 | CSc1cc2c(cc1NC(=O)NCC1CCOC1)OCCO2 (stereo not drawn) | 105.7% and 100.9% and 97.86% | –
81 | c1ccc(-c2nnc(N3CCCC4(CCOC4)C3)s2)cc1 (stereo not drawn) | 67.59% and 93.8% and 88.49% | –
82 | Cc1nc(C)c(C(=O)OCCNc2ncccc2C#N)s1 | – | 25.07%
83 | COc1ccc2cc(C(=O)N3CCCC(n4ccnc4C)C3)[nH]c2c1 (stereo not drawn) | – | -4.765%
84 | c1ccc(Cc2noc(CN3CCc4c(ncn4C4CC4)C3)n2)cc1 | -14.98% and -2.391% and 8.348% | –
85 | CN(C)C(=O)c1cccnc1SCc1ccccc1Cl | – | -19.98%
86 | CC(=O)Nc1ncc(S(=O)(=O)Nc2ccc3c(c2)OCCO3)s1 | 98.04% and 98.83% | –
87 | Cc1ccc(CN2CC[C@@H]3[C@@H](CO[C@H]3CN3CCN(C)CC3)C2)s1.O=C(O)C(F)(F)F.O=C(O)C(F)(F)F.O=C(O)C(F)(F)F | – | 10.79%
88 | O=C(Nc1ccccc1OCCc1ccccn1)N1CCOCC(O)C1 (stereo not drawn) | – | 6.804%
89 | CCn1cc(C(=O)N2CCOC(c3nc(-c4cccs4)no3)C2)cn1 (stereo not drawn) | 66.92% and 76% and 54.9% | –
90 | Cc1cn2c(n1)C(CNCC1=Cc3cc(Cl)ccc3OC1)CCC2 (stereo not drawn) | 86.97% and 100% and 87.02% | –
91 | c1ccc(Oc2ccc(CNCC3CNc4ccnn4C3)cn2)cc1 (stereo not drawn) | – | -2.407%
92 | CC(C)C(NC(=O)Nc1ccccn1)c1cccs1 (stereo not drawn) | – | 14.64%
93 | Cc1ccsc1-c1cccc(-c2ccn(CC3CCNC3)n2)c1 (stereo not drawn) | 75.23% and 72.27% and 75.29% | –

— ChEMBL document CHEMBL3988442, “University of Dundee, Small-Polar-MMV Screening Library” (2021)
